Results from the supplement of paper PMC6555819.

Legend:
Assay in all cases: PBM binding z-score (relative to random genomic background probes); higher = stronger binding; sequences stand for … in GC…GCGATTGACAGCGTAGAATGAAGG
[1] = test system: RARb homodimer (NR concentration 270 nM)
In short: (§1)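 Custom Agilent 4×180K protein-binding microarrays carried double-stranded probes. Their 34-nt variable regions held direct-repeat seeds, single-nucleotide variants, half-site ablations and random human genomic background sequences. Arrays were incubated 1 h with ligand-free nuclear receptor dimers in PBS pH 7.4, 2% milk, 0.02% Triton X-100, 1 mM DTT, 0.2 mg/mL BSA and 0.4 mg/ml salmon testes DNA. Antibodies against each partner (one per run) detected binding, and scanned fluorescence was regression-normalized. Binding z-scores use random background probes as reference.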

[2] = test system: RARg:RXRa (NR concentration 270 nM, RXRa partner concentration 90 nM)
In short: as §1

[3] = test system: RARg homodimer (NR concentration 270 nM)
In short: as §1

[4] = test system: RXRa DBDmut IVT, anti-RXR (DBD mutation: RXRa K156A/R161A, NR concentration 90 nM)
In short: as §1

[5] = test system: RXRa homodimer (NR concentration 180 nM)
In short: as §1

[6] = test system: THRa:RXRa (NR concentration 90 nM, RXRa partner concentration 90 nM)
In short: as §1

[7] = test system: THRa homodimer (NR concentration 90 nM)
In short: as §1

[8] = test system: VDR homodimer (NR concentration 270 nM)
In short: as §1

Sequence | PBM binding z-score [1] | PBM binding z-score [2] | PBM binding z-score [3] | PBM binding z-score [4] | PBM binding z-score [5] | PBM binding z-score [6] | PBM binding z-score [7] | PBM binding z-score [8]
GGAACGACGGCAAGTTGATAGCAGAGTTTGATGG | -0.7 | -0.136 | -0.0502 | -0.124 | -0.0735 | -0.769 | -1.02 | -0.205
TCTAGTTGGTCACGGAGGTCATACACGACGGGTA | 4.18 | 4.45 | 4.21 | 1.16 | 4.65 | 3.5 | 2.17 | 3.53
GTACTAAGGTGAATAGGTCGTTGATGAGTAGGCG | 2.3 | 3.3 | 1.84 | 0.451 | 2.22 | 3.11 | 1.66 | 0.722
CCTACTGGGACAAGGTCATTGATCAGTCAAAGCA | 3.22 | 4 | 3.34 | 1.7 | 3.71 | 3.47 | 2.27 | 3.29
CGAACTAGGTCAACCAGGACAGTGAATACATTGA | 3.24 | 4.4 | 5.25 | 1.8 | 2.99 | 3.53 | 1.82 | 1.85
TTACCAAGGTGAAAGGTCGTCGATGCACGCCTTG | 2.78 | 4.43 | 2.22 | 0.201 | 6.2 | 3.55 | 0.956 | 0.709
ATATGTAGGTTACATCCCGGTCATTCAGGCTATG | 2.44 | 2.92 | 1.76 | 0.814 | 1.44 | 2.18 | 1.44 | 1.12
TCTATTAGTTGAAGGCCAACCGACGAGTCCGTTT | 0.914 | 0.229 | 0.415 | 1.59 | 0.648 | 0.129 | 0.372 | 1.35
CCTATTGGGCCAAAGGTCATTGATTCCAATGCTC | 4.43 | 5.85 | 4.73 | 1.62 | 6.7 | 3.29 | 0.647 | 2.85
GCGACTGGGGCAAAGCCGGTTACCATAAGGTTGG | 0.363 | -0.242 | 0.26 | -0.988 | -0.295 | 0.48 | -0.526 | -0.688
AGAACGAGGGCACGGTGAGTTGATAGCAGAGTAG | 1.6 | 2.2 | 2.31 | 1.82 | 1.53 | 2.18 | 0.165 | 2.1
AGTCAAAGTTCATCTAGCTAACGTAAGATATGCT | 3.76 | 5.27 | 6 | 4.58 | 4.7 | 1.67 | -0.302 | 4.9
CGAACTGGGTCAGAACAGGACAGTGAAGGATGAT | 1.53 | 1.84 | 2.27 | 0.00591 | 1.26 | 3.55 | -0.0909 | 0.0814
ATACCAAGGTGGTCGTGAGGTCGTTGATACTAAC | 1.63 | 1.25 | 0.566 | 0.422 | 1.53 | 3.02 | 2.64 | 3.47
CCCTACGGGTCACTGACAGGTTATAGCATTTGGA | 3.42 | 5.77 | 4.37 | 0.859 | 4.97 | 2.93 | 0.405 | 1.07
GTACCATGGTGAATAGGTCGTTGATGAGTAGGCG | 0.603 | 0.323 | 0.274 | -0.264 | 0.592 | 0.133 | -0.299 | 0.21
CAGCGTAGGTCAGGGCCAGTATAGGAGGAACGTT | 2.49 | 3.4 | 4.22 | -0.29 | 2.04 | 1.24 | -0.0112 | -0.494
CTCGAAAGGTCGTGCTCAGGTGAGTAGACCAAAC | 2.36 | 5.23 | 3.76 | 1.79 | 4.83 | 3.96 | 0.703 | 0.392
ATCTCTAGGTAACCAAGTTCAGTCAATGCCGAAC | 2 | 1.22 | 1.21 | 1.27 | 0.744 | 1.86 | 1.06 | 3.43

Sequence | PBM binding z-score [1] | PBM binding z-score [2] | PBM binding z-score [3] | PBM binding z-score [4] | PBM binding z-score [5] | PBM binding z-score [6] | PBM binding z-score [7] | PBM binding z-score [8]
TGTCAAAGTTCGAAGGTAACGTAAGTATCCACAC | 1.02 | 2.38 | 1.83 | 1.74 | 2.23 | 1.44 | 0.0268 | 0.722
CCTACTGCGCCAAGGTCATTGATCAGTCAAAGCA | 3.46 | 3.72 | 2.98 | 2.48 | 3.42 | 3.54 | 3.12 | 4.13
CCTAGCAGGCCAATCTGGGTCACCCAAGGCTTGA | 2.55 | 1.34 | 1.38 | -0.396 | 1.07 | 3.92 | 0.793 | -0.51
TGAATGAGGTTAAAGATCCGGGAACGTGGCGTCG | 0.578 | 1.5 | 1.05 | 1.22 | 2.61 | 2.12 | 0.411 | 0.437
GCGACTGGGGCATCAGCAGGTTACCATTACTTAA | 1.18 | 0.735 | 0.488 | 0.25 | 0.246 | 0.833 | 0.247 | -0.0861
CCTATTAGTTTACCATAAGGGCAACCGAAGCTCG | 1.96 | 1.14 | 1.1 | 0.915 | 0.566 | 2.06 | 1.39 | 1.03
AGTCAAAGTTCACTAGGGAACGTAAGATTCAGCT | 3.65 | 4.75 | 5.65 | 4.23 | 3.67 | 2.05 | -0.852 | 3.23
ATCGAGAGGTCGAGGTGAGTATAGAGAAAGGGAA | 2.04 | 3.39 | 3.48 | 1.2 | 3.51 | 2.76 | 0.486 | 0.635
CCTCGGAGCACAGAAGGTCAGAGCTGTCCGCTTT | 3.08 | 2.63 | 2.37 | 0.0874 | 2.3 | 3.13 | -0.478 | -0.376
TTACCAAGGTGAGCTCAGGTCGTTGATCCAACTC | 1.03 | 0.577 | 0.405 | -0.211 | 0.652 | 4.12 | 1.43 | 0.416
CCTACTGGGCTAAAAAGGTCATTGATGCCGATAA | 4.14 | 4.08 | 3.54 | 0.543 | 4.39 | 3.01 | 0.22 | 2.22
CGTCCAAGGTCAAGGGTCAGTGAAGAGATGACGG | 5.05 | 7.4 | 7.41 | 3.29 | 8.75 | 4.58 | 2.82 | 3.3
CCAGACAGGTGAAAGGTACCTCAGTCTGGTACGC | 0.251 | 0.666 | 0.394 | -0.333 | 1.32 | 0.325 | -0.329 | -0.438
GCTCGGAGGACAAGGTCAGAGATTTGTCCGTAGA | 2.83 | 2.84 | 3.13 | 0.212 | 2.23 | 2.82 | 1.51 | 0.17
CAGACTAGGTCAAGAGGTCAAAGTCCGCTTCCCG | 5.34 | 8 | 7.45 | 2.6 | 7.71 | 4.23 | 2.26 | 3.84
TCAGACAGGTGAAGGTAACGCAGGTACGCAGTCG | 0.708 | 0.407 | 0.419 | 0.772 | 1.05 | 1.01 | 0.208 | -0.187
ATCTCTAGGTAACGAGTTCAGTGAAAGAGAGGAC | 1.67 | 1.08 | 1.07 | 1.58 | 1.01 | 1.97 | 1.21 | 4.11
CCTTACGGGTCAAGGTTATAGCGCGGGTGGTACG | 3.48 | 4.83 | 4.46 | 1.19 | 5.01 | 2.96 | 0.728 | 1.52
TTTCCAAGGTGAGCTGAGGTCGTTGATCCAACTC | 1.73 | 1.51 | 1.2 | 0.414 | 1.59 | 4.61 | 2.71 | 2.61

Sequence | PBM binding z-score [1] | PBM binding z-score [2] | PBM binding z-score [3] | PBM binding z-score [4] | PBM binding z-score [5] | PBM binding z-score [6] | PBM binding z-score [7] | PBM binding z-score [8]
GCTATTAGTTGAAAGGGCAACCGTATGATTCTCG | 2.21 | 1.41 | 1.14 | 1.01 | 1.43 | 0.799 | -0.237 | 0.306
TCATATAGATAAAAGGTGAAAGTCGGTGTGGTAA | 1.53 | 1.23 | 0.872 | 2.07 | 2.41 | 1.24 | 0.0496 | 0.309
CATACTGGGCCAAAAAGGTCATTGATGCCGATAA | 4.48 | 4.89 | 4.82 | 1.25 | 5.11 | 3.14 | 0.641 | 3.14
CAAACTAGTTCACCGGAAGGTCAAAGTCCGCATG | 4.92 | 6.9 | 4.99 | 2.8 | 4.73 | 3.73 | 1.72 | 3.2
AGAACGAGGGCACGCTGAGCTGATAGCAGAGTAG | 0.904 | 1.83 | 2.12 | 1.48 | 1.2 | 1.39 | -0.398 | 0.48
ACTAGTTGGTCAGCTGAGGTCAAACACAATTCGG | 4.23 | 4.33 | 3.72 | 1.72 | 4.56 | 4.9 | 4.87 | 3.66
TTACCAAGGTGAGCTGAGGTCGTGGATCCAACTC | 1.97 | 1.47 | 0.791 | -0.207 | 1.82 | 4.83 | 2.55 | 0.927
GCGAGCAGGCCATTTGGGTCACTCAATGACGGGC | 1.96 | 1.09 | 1.37 | 0.115 | 0.824 | 1.85 | 0.687 | 0.921
TCGAGTAGGTTAGGGGCTTTCAGAATGGCGTCGA | 0.146 | -0.192 | -0.707 | 0.128 | 0.00359 | -0.109 | 0.122 | -0.301
TCTATTAGTCGAAGGGCAACCGACGAGTCCGTTT | 1.15 | 0.394 | 0.638 | 1.56 | 0.534 | 0.187 | -0.0492 | 1.35
TCTTGTAGATCAGAAGGTTAAGAAAGCTGGCCAA | 1.17 | 0.818 | 0.198 | 0.89 | 1.31 | 0.538 | -0.485 | -0.118
AGTCAAAGTTCAGGACGAAGTAACGTAAAGCACG | 2.72 | 3.82 | 4.58 | 2.8 | 2.71 | 1.95 | 0.0307 | 1.27
TAGCCTAGGTCATTCAGGAGCCAGTATAGAAAGC | 2.45 | 4.25 | 4.41 | 1.37 | 2.96 | 2.68 | 0.478 | 1.09
AGACTGAGGTTAAGATCAGGGAAACAGAATACAT | 0.774 | 2.09 | 1.38 | 0.593 | 2.21 | 2.35 | 0.489 | 0.3
CCGACAGGGGCATAAGGTTACCATAAGCCAGCCC | 2.13 | 2.36 | 1.62 | 0.428 | 2.01 | 2.43 | 1.43 | 0.293
TCTAGCAGGCCCGAGGGTCACTCAAGAGGTACGG | 2.43 | 2.27 | 1.72 | 0.126 | 2.42 | 1.67 | -0.376 | 0.268
TCATATAGGTAAAAGGTGAAATTCGGTGTGGTAA | 1.8 | 1.8 | 0.738 | 1.92 | 3.04 | 1.77 | 0.523 | 0.37
GCTGCTGGGTCAGGTTGGTCAGCTAACGGGTACG | 2.57 | 1.94 | 2.78 | -0.0156 | 0.839 | 1.21 | 0.312 | 0.573
